Measured values as given in PubChem BioAssay AID736 (The Scripps Research Institute Molecular Screening Center, 2007).
Out of some 97,000 compounds screened, about 210 (0.22%) were called active. What follows is part of a selection rich in actives, with near analogues and random picks from the rest. Values without a mark were called inactive. No stated cut-off is given here; in the data, active means inhibition above about 45%; inactive means the rest.

The compounds below were run against Sphingosine 1-phosphate receptor 2 (Homo sapiens) (UniProt O95136) (assay: blockers of S1P2 receptor signalling – cell-based, primary screen (AID 736;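 further: CRE beta-lactamase reporter cells expressing human S1P2 stimulated with S1P; 0% = agonist at EC80 alone and 100% = agonist plus reference antagonist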)). Conditions: cell-based S1P2 antagonist assay, at 5 µM, stronger effect = higher value.
Sequence of Sphingosine 1-phosphate receptor 2 (Homo sapiens) (O95136 whole entry, looked up): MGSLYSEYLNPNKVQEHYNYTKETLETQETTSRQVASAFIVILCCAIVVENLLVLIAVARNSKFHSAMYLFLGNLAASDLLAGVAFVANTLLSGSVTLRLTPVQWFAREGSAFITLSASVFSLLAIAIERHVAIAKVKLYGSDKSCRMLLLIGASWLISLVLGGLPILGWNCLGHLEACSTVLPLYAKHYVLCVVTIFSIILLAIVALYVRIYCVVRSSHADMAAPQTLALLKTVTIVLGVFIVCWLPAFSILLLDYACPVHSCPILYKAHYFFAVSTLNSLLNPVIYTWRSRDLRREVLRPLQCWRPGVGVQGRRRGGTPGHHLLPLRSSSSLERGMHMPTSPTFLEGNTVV

Row | Structure (SMILES) | inhibition
1 | CC(C)(C)n1nnnc1C(c1ccc(F)cc1)N1CCN(Cc2ccc3c(c2)OCO3)CC1 (stereo not given) | 9.67%
2 | COc1ccc2[nH]c(=O)c(CNc3ccc(C)c(C)c3)cc2c1 | 17.9%
3 | O=C(Nc1ccn(Cc2ccccc2F)n1)c1ccc(COc2ccc(Cl)cc2Cl)o1 | 6.95%
4 | Cc1cccc(C)c1OC(=O)CSc1nnc(-c2ccccc2)o1 | -20%
5 | COc1ccc(OC)c(NC(=O)c2cnn(-c3ccccc3Cl)c2NC(=O)c2ccco2)c1 | -6.97%
6 | Cc1nnc(SCc2nc3ccccc3nc2C)s1 | -20.9%
7 | Clc1ccc(Cl)c(Oc2ccc(Oc3nc(Cl)ccc3Cl)cc2)n1 | -3.25%
8 | CS(=O)(=O)Nc1cccc(C2=NN(S(=O)(=O)c3ccccc3)C(c3cccs3)C2)c1 (stereo not given) | 21.1%
9 | O=C1c2ccccc2NC(c2ccc(-c3cccc(Cl)c3)o2)N1O (stereo not given) | 9.34%
10 | CCN(CC)S(=O)(=O)c1ccc(N2CCOCC2)c(C(=O)O)c1 | 0.01%
11 | CCC(C)NC(=O)CSC1=Nc2ccccc2C2=NC(CCC(=O)NCc3ccco3)C(=O)N12 (stereo not given) | 1.95%
12 | CSc1nc(N(C)NC(=O)c2cccc(C)c2)c2ccccc2n1 | 5.9%
13 | Cc1cc(C=O)c(C)n1-c1ccc(NC2CCCCC2)c([N+](=O)[O-])c1 | 4.51%
14 | Cc1cc(N2CCN(Cc3ccc4c(c3)OCO4)CC2)n2ncnc2n1 | 13.4%
15 | Cn1nc([N+](=O)[O-])nc1Sc1ccc(C(C)(C)C)cc1 | 1.08%
16 | Cc1nnsc1S(=O)(=O)Cc1ccccc1Cl | 6.79%
17 | CCOC(=O)c1cc2ccccc2nc1C | -7.13%
18 | O=C(CCNS(=O)(=O)c1ccccc1C(F)(F)F)NCc1ccc2c(c1)OCO2 | -42.1%
19 | Cc1ccccc1-n1nc(C)c2cc(C(=O)NC3CC3)sc21 | 2.59%
20 | COc1ccc(C2C(C(C)=O)=C(O)C(=O)N2Cc2cccnc2)cc1 (stereo not given) | 5.26%
21 | CC(=O)N1CCCc2cc(S(=O)(=O)CCC(=O)N3CCN(c4ccccc4)CC3)ccc21 | 0.06%
22 | CCOc1cc(-c2cc(-c3ccc(OC)cc3)nc(N)c2C#N)ccc1O | -25.8%
23 | CC(C)N(c1ccccc1)c1ncnc(NCCC(=O)O)c1[N+](=O)[O-] | 15.5%
24 | CC(C)CC[n+]1ccn(C2=C([O-])c3ccccc3C(=O)/C2=N\S(=O)(=O)c2ccccc2)c1 | 18.2%
25 | COc1ccc(N2CCN(Cc3ccc(Br)s3)CC2)cc1 | -19.3%

Row | Structure (SMILES) | inhibition
26 | Brc1ccc(-c2nnc(-c3ccccc3)o2)o1 | -21.1%
27 | ONC(=Nc1ccccc1)c1ccccc1Cl | -2.09%
28 | CC(N=Cc1nc(-c2ccccc2)oc1O)c1ccccc1 (stereo not given) | -15.5%
29 | O=C(Nc1cccc(-c2nc3ncccc3o2)c1)c1ccco1 | -19.4%
30 | O=C(O)c1cccnc1NC1CCCC1 | -6.46%
31 | C=CCO/N=C(\C)c1c(O)c(C)c(-c2ccccc2)n(-c2ccccc2)c1=O | 1.26%
32 | COc1ccc(Nc2ncc(C(=O)N3CCN(c4ccccc4OC)CC3)c3ccccc23)cc1 | -4.51%
33 | Cc1cc([N+](=O)[O-])c(N2CCC[C@@H]2C(=O)O)c([N+](=O)[O-])c1 | 16.9%
34 | CCOC(=O)c1ccccc1NS(=O)(=O)c1ccc(OC)cc1 | -9.6%
35 | O=C(Nc1ccc(Cl)cc1)c1ccsn1 | 11.1%
36 | CCOC(=O)c1c(NC(=O)c2ccc(N3CCOCC3)c([N+](=O)[O-])c2)sc(C)c1C | -6.51%
37 | Cc1cc(C)cc(OCC(=O)NNC(=O)c2cc3ccccc3oc2=O)c1 | -16.6%
38 | N=c1c2c(-c3ccccc3)c(-c3ccccc3)oc2ncn1Cc1ccco1 | 2.42%
39 | COc1ccc(C(=O)Nc2nc(-c3ccc(S(=O)(=O)N4CCOCC4)cc3)cs2)cc1 | 19.7%
40 | Cc1ccc(S(=O)(=O)NCCSC(C)(C)C)cc1 | -2.88%
41 | CCOc1c(Br)cc(/C=C2\C(=O)N(CCC#N)N=C2C)cc1OC | -33.3%
42 | CCN(CC)Cc1csc2ccc(Br)cc12 | -1.56%
43 | Cn1nc(C(F)(F)F)c2cc(NC(=O)OCC(C)(C)C)sc21 | -6.24%
44 | Cc1cc(=O)[nH]c(SCc2cccc(F)c2)n1 | -28.1%
45 | COc1ccc(Br)cc1CN1CCN(C(=O)c2cccc(OC)c2OC)CC1 | -12.2%
46 | Cc1ccc(-n2nc3cc(C)c(NC(=O)c4cccnc4)cc3n2)cc1 | 3.29%
47 | Cc1ccc(S(=O)(=O)c2ccc(Oc3ccccc3)cc2)cc1 | -7.17%
48 | Cc1ccc(-c2ccnc3nc(Sc4ncc(C(F)(F)F)cc4Cl)nn23)cc1 | -3.44%
49 | CCCSC(=S)NC1CCS(=O)(=O)C1 (stereo not given) | 15.8%
50 | CC(=O)NS(=O)(=O)c1ccc(NC(=S)NC(=O)C(C)(C)C)cc1 | 1.69%

Row | Structure (SMILES) | inhibition
51 | CCCCCCC(=O)Nc1nc(C)c(-c2csc(Nc3cc(Cl)ccc3OC)n2)s1 | 8.39%
52 | COc1ccccc1NC(=O)/C=C/C(N)=O | -12.8%
53 | CCNC(=S)Nc1cccc(Cl)c1C | 13.9%
54 | CC1CCN(C(=O)CN(c2ccc(Oc3ccccc3)cc2)S(C)(=O)=O)CC1 | -1.57%
55 | CC(=O)Nc1cc(C(=O)O)ccc1S(=O)(=O)c1ccc(Cl)cc1 | 3.81%
56 | CCc1ccc(C2C(C#N)=C(N)Oc3n[nH]c(CC(=O)OC)c32)cc1 (stereo not given) | -30.6%
57 | CCc1nnc(NC(=O)CSc2nc3ccccc3c(=O)n2CCCOC)s1 | 2.95%
58 | COc1ccc(Cc2nnc(SC)[nH]c2=O)cc1 | -19.6%
59 | Cc1ccc(S/C(=N\S(=O)(=O)c2ccc(Cl)cc2)c2ccccc2)cc1 | -10.2%
60 | O=C(Nc1ccccc1)c1nnsc1S(=O)(=O)c1ccc(Cl)cc1 | 61.4% (active)
61 | O=C(NC1CCCCC1)c1ccc(CNc2c(N3CCOCC3)c(=O)c2=O)cc1 | -21.1%
62 | O=c1cc(CN2CCN(c3cccc(Cl)c3)CC2)c2cc3c(cc2o1)CCCC3 | 2.36%
63 | Cc1nn(-c2ccccc2)c(Cl)c1C(=O)Nc1ccccc1 | -0.13%
64 | O=C(NCCN1CCN(Cc2ccccc2)CC1)c1cc2c(=O)[nH]c3ccccc3c2s1 | -27.2%
65 | c1ccc(CC2CCN(c3nc4ccccc4n4cnnc34)CC2)cc1 | -5.6%
66 | CCn1c2ccccc2c2cc(NC(=S)N3CCOCC3)ccc21 | 7.28%
67 | Cc1nc2ccccc2cc1O | -18.9%
68 | Cc1ccc(CNC(=O)c2ccccc2CCc2ccccc2)cc1 | -23.4%
69 | C=CCNC(=O)c1csc(-c2ccccc2)n1 | 5.01%
70 | O=C(Nc1nnc(CCOCCOCCc2nnc(NC(=O)c3ccco3)s2)s1)c1ccco1 | 0.16%
71 | Cc1ccc(-c2nc(C)sc2CC(=O)O)cc1 | 10.8%
72 | CC1(C)NC(=O)N(CCCCSc2ccc(Cl)cc2)C1=O | 11.3%
73 | c1cnc(Nc2nc(-c3ccc4ccccc4c3)cs2)nc1 | 10.4%
74 | Cc1cc(-c2ccc(/C=N/n3cnnc3)o2)c([N+](=O)[O-])cc1C | 1.7%
75 | Fc1ccc2[nH]c3c(N4CCN(Cc5ccc6c(c5)OCO6)CC4)ncnc3c2c1 | 80.7% (active)

Row | Structure (SMILES) | inhibition
76 | O=[N+]([O-])c1ccccc1/C=N/n1c(COc2ccccc2)n[nH]c1=S | 18.3%
77 | CCN(CC)C(=O)CSc1nc2ccccc2o1 | 3.55%
78 | CC(C)CC(=O)N1CCC(O)(CS(=O)(=O)Cc2ccccc2)CC1 | 5.12%
79 | O=C(Nc1cccc2ccccc12)c1onc2c1CCCC2 | -13%
80 | CCC(C)NC(=O)c1ccccc1NC(=O)c1ccccc1N(C)S(C)(=O)=O (stereo not given) | -10.9%
81 | CC(C)C(NC(=O)c1ccc(Cl)cc1)C(=O)O (stereo not given) | 18.8%
82 | O=C(NCCCCCCNC(=O)NCc1ccco1)NCc1ccco1 | -14.7%
83 | CC1=C/C(=N\OS(=O)(=O)c2ccccc2)C=CC1=O | 82.9% (active)
84 | COc1ccc(N(CC(=O)N/N=C/c2cccc3c2OCCO3)S(=O)(=O)c2ccc(NC(C)=O)cc2)cc1 | 10.2%
85 | Cc1nc2ccccc2cc1OCc1ccc(F)cc1 | 56.8% (active)
86 | COc1ccc(C(F)(F)F)cc1N/C=C\c1nnnn1-c1ccc(C)cc1 | -17.3%
87 | Cc1ccc(N2CCN(/N=C/c3cccs3)CC2)cc1 | 22.6%
88 | O=C(Cc1ccc(-n2c(=O)c3sccc3n(Cc3ccc(F)cc3)c2=O)cc1)NCc1ccco1 | 14.3%
89 | CC(=O)Oc1ccc(C(C)=O)c2c1OCCO2 | -13%
90 | CCCCc1nnc(NC(=O)CS(=O)(=O)Cc2ccccc2)s1 | 11.7%
91 | CCOC(=O)C1(S(=O)(=O)c2ccccc2)CCN(Cc2ccccc2)CC1 | 17%
92 | Cc1nn(C)cc1/C=N/NC(=O)c1sc2ccccc2c1Cl | -19.2%
93 | CCOC(=O)C1C(=O)NCC1c1ccccc1 (stereo not given) | -4.06%
94 | C=CCN(C(=O)Nc1ccc2oc(C)nc2c1)c1ccccc1 | 3.19%
95 | Cc1[nH]n(-c2ccc(Cl)cc2)c(=O)c1/C=N/n1c(C)nc2ccccc2c1=O | 2.28%
96 | Cc1nn(C(C)CC(=O)O)c(C)c1C (stereo not given) | -0.29%
97 | CCN(c1ccccc1)S(=O)(=O)c1ccc(C(=O)Nc2nccs2)cc1 | -3.2%
98 | COc1ccc(-n2c(C)csc2=S)cc1 | -2.06%
99 | Clc1ccccc1SCc1nc2ccccc2[nH]1 | 11.2%
100 | COc1ccc(-c2noc(CSc3ccc(C)cc3)n2)cc1 | 8.11%
